# Where “and” joins values, the source holds several entries; their conditions need not be identical. Identical values can stand only once. Inconclusive results are not listed. Some compounds were tested as several samples or in several runs, with calls that do not always agree. Calls of active or inactive are those of the source. Rule for the calls: active = hit-call score of the fitted dose curve at least 0.9, where 1 is the maximum; inconclusive = response in the unintended direction; inactive = score below 0.9.
# Assays:
# [1] = molecular target: Glucocorticoid receptor (Homo sapiens) (UniProt P04150); assay: NVS_NR_hGR: NovaScreen (NVS) Nuclear Receptor Binding Assay for human Glucocorticoid Receptor (GR) (AID 2283363);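 for AC50: activity is loss of specific radioligand binding signal relative to DMSO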
# Summary of the method: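 Cell-free radioligand displacement assay on extracted human GR, read 16 h after dosing by filter-based scintillation counting. Screened in duplicate at 25 uM, then concentration series for actives; loss of signal versus DMSO baseline.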
# [2] = molecular target: Nuclear receptor subfamily 1 group I member 2 (Homo sapiens) (UniProt O75469); assay: NVS_NR_hPXR: NovaScreen (NVS) Nuclear Receptor Binding Assay for human Pregnane X Receptor (PXR) (AID 2283365);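 note: a drop in FRET signal versus DMSO baseline means the compound binds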
# Summary of the method: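 Human PXR binding measured by TR-FRET in a cell-free format, 2 h exposure. Single-concentration duplicates at 25 uM preceded concentration-response retests of actives; endpoint fitted positively relative to DMSO, loss of signal indicating binding.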
# [3] = molecular target: rat Androgen Receptor (AR), Ar (gene 24208) (UniProt P15207); assay: NVS_NR_rAR: NovaScreen (NVS) Nuclear Receptor Binding Assay for rat Androgen Receptor (AR) (AID 2283366)
# Summary of the method: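 Cell-free radioligand binding on extracts of prostate from testosterone-pretreated rats, read by filter-based scintillation counting 18 h after dosing. Loss of bound signal fitted positively versus DMSO; primary screen in duplicate at 25 uM, actives followed up in concentration series.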
# [4] = molecular target: guinea pig Sigma Receptor, Non-selective Binding, SIGMAR1 (gene 100135589) (UniProt Q60492); assay: NVS_OR_gSIGMA_NonSelective: NovaScreen (NVS) Nuclear Receptor Binding Assay for guinea pig Sigma Receptor, Non-selective Binding (AID 2283367)
# Summary of the method: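 Radioligand displacement on guinea pig brain membranes, read by filter-based scintillation counting 1 h after dosing. Loss of signal versus DMSO; initial duplicate single-point screen at 25 uM, actives followed in concentration series.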
# [5] = molecular target: human Adenosine Transporter (Adot), SLC29A1 (gene 2030) (UniProt Q99808); assay: NVS_TR_hAdoT: NovaScreen (NVS) Transporter Assay for human Adenosine Transporter (Adot) (AID 2283368)
# Summary of the method: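 U937-derived membranes, cell-free radioligand binding, filter scintillation 1 h after dosing. 25 uM duplicate screen; hits (e.g. 30% inhibition) run in concentration-response up to 50 uM; loss of signal versus DMSO.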
# [6] = molecular target: human Serotonin Transporter (SERT), SLC6A4 (gene 6532) (UniProt P31645); assay: NVS_TR_hSERT: NovaScreen (NVS) Transporter Assay for human Serotonin Transporter (SERT) (AID 2283372)
# Summary of the method: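 Radioligand binding to native SERT in human platelet membranes, read by filter-based scintillation counting 1 h after dosing. Primary screen in duplicate at 25 uM; actives followed up in concentration series; loss of signal versus DMSO baseline.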
# [7] = molecular target: rat Serotonin Transporter (SERT), Slc6a4 (gene 25553) (UniProt P31652); assay: NVS_TR_rSERT: NovaScreen (NVS) Transporter Assay for rat Serotonin Transporter (SERT) (AID 2283375)
# Summary of the method: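 Radioligand binding with competitive displacement on rat forebrain membrane preparations, counted by filtration and scintillation after 1 h. Primary single-point duplicates at 25 uM; active chemicals followed up in concentration-response. DMSO served as baseline.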
# [8] = test system: rat Norepinephrine Transporter (NET), gene 83511; assay: NVS_TR_rNET: NovaScreen (NVS) Transporter Assay for rat Norepinephrine Transporter (NET) (AID 2283373)
# Summary of the method: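 Rat forebrain membranes; radioligand binding measured by filter-based scintillation counting 1 hour after dosing. Loss of specific binding versus DMSO baseline scored; primary screen in duplicate at 25 uM, actives followed up in concentration series.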
# [9] = test system: guinea pig Dopamine Transporter (DAT), gene 100714898; assay: NVS_TR_gDAT: NovaScreen (NVS) Transporter Assay for guinea pig Dopamine Transporter (DAT) (AID 2283369);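 note: active compounds lower bound radioligand signal relative to DMSO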
# Summary of the method: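 Radioligand displacement on membranes from guinea pig striatum, 2 h exposure, bound label counted by filtration and scintillation. Tested at 25 uM in duplicate, then actives in concentration series to 50 uM; DMSO as negative control.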
# [10] = molecular target: human Dopamine Transporter (DAT), SLC6A3 (gene 6531) (UniProt Q01959); assay: NVS_TR_hDAT: NovaScreen (NVS) Transporter Assay for human Dopamine Transporter (DAT) (AID 2283374);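 note: activity means loss of bound radioligand signal relative to DMSO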
# Summary of the method: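 Cell-free radioligand displacement binding at human DAT, 1 h after dosing, with filtration and scintillation counting. Primary screen in duplicate at 25 uM, actives then in concentration series. Loss of bound signal versus DMSO scored.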
# Glucocorticoid receptor (Homo sapiens), sequence (P04150 whole entry, looked up): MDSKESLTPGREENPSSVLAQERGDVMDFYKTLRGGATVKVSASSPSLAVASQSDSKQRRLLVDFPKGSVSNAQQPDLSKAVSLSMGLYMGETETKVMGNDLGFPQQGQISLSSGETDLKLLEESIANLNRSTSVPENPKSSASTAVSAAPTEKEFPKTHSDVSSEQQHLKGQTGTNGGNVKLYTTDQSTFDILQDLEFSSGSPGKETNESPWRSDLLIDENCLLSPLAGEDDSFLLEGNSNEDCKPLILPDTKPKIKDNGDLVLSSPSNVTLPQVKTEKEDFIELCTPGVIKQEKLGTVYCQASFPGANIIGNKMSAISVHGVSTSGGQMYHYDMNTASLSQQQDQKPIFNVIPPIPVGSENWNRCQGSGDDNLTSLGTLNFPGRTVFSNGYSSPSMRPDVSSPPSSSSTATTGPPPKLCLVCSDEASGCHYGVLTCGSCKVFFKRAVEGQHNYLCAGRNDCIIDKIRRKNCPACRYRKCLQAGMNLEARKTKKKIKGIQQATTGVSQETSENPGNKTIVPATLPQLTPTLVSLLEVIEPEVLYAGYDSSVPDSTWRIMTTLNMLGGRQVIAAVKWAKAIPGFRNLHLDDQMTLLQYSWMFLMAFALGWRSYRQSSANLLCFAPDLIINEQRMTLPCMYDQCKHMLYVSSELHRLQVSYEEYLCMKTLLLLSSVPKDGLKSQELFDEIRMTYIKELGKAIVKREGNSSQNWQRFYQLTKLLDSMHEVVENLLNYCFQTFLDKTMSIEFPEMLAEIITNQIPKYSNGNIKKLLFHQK
# human Dopamine Transporter (DAT), SLC6A3 (gene 6531), sequence (Q01959 whole entry, looked up): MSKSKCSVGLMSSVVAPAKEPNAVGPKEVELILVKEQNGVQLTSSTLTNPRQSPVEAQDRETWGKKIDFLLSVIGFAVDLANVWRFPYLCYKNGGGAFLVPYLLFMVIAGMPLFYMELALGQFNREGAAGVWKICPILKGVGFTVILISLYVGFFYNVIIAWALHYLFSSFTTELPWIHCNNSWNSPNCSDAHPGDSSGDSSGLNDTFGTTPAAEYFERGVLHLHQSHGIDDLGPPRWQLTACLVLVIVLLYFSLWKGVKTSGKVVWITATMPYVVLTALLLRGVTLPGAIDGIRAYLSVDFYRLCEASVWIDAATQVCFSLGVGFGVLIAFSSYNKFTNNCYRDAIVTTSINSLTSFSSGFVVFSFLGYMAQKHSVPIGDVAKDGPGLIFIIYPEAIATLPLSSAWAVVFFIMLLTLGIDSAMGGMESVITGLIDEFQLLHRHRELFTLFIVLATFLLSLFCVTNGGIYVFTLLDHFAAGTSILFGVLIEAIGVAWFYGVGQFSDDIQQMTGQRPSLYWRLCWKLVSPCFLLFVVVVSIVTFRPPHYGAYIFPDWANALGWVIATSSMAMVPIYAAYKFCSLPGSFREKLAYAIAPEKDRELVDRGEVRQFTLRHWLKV
# human Adenosine Transporter (Adot), SLC29A1 (gene 2030), sequence (Q99808 whole entry, looked up): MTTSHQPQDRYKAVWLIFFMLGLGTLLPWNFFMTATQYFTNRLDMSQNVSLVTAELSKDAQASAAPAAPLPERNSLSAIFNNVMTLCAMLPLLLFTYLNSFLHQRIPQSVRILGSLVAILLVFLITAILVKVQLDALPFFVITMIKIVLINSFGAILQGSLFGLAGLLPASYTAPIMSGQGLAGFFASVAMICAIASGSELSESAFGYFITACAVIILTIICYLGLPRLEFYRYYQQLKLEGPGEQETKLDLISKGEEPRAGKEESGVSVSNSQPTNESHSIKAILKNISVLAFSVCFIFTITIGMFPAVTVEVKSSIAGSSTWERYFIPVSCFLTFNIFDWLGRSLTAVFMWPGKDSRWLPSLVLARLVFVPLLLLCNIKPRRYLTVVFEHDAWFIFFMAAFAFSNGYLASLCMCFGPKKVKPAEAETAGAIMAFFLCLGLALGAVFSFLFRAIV
# guinea pig Sigma Receptor, Non-selective Binding, SIGMAR1 (gene 100135589), sequence (Q60492 whole entry, looked up): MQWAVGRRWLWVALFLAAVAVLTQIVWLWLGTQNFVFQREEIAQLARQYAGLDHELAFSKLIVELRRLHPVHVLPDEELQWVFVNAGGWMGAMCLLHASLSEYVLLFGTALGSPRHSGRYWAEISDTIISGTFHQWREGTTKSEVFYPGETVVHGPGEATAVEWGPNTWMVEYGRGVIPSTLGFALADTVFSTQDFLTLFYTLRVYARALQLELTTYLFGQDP
# human Serotonin Transporter (SERT), SLC6A4 (gene 6532), sequence (P31645 whole entry, looked up): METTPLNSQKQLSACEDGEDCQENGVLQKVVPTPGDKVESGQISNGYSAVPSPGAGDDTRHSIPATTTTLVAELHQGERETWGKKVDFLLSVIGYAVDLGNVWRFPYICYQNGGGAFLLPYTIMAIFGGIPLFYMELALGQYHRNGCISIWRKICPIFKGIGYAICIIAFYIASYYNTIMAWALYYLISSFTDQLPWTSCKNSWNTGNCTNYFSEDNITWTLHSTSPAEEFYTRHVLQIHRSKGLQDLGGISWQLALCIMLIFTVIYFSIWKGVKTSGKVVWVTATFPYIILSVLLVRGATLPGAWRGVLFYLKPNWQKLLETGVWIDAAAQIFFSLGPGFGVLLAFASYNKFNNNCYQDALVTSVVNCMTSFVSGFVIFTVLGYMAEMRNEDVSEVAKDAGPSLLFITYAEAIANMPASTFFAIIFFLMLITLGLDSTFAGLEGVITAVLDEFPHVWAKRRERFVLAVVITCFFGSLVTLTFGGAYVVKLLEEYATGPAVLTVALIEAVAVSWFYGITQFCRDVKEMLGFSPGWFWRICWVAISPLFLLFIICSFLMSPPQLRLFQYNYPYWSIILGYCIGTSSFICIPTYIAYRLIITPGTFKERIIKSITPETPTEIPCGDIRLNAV
# rat Serotonin Transporter (SERT), Slc6a4 (gene 25553), sequence (P31652 whole entry, looked up): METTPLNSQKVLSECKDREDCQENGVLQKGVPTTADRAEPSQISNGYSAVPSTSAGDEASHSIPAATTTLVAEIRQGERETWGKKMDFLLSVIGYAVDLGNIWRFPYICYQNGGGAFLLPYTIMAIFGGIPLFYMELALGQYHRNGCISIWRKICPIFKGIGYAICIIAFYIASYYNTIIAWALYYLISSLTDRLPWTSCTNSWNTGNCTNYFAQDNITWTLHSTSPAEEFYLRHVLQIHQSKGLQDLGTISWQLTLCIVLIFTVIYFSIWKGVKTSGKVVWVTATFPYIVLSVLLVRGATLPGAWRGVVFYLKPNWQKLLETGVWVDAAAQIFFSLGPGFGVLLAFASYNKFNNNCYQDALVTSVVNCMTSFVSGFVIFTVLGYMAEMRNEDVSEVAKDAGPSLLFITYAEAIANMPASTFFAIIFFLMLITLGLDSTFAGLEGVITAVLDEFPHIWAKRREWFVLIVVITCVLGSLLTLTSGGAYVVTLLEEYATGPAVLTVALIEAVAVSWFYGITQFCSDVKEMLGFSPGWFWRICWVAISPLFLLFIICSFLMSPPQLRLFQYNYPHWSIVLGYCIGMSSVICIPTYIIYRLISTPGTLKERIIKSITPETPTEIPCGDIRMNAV
# Nuclear receptor subfamily 1 group I member 2 (Homo sapiens), sequence (O75469 whole entry, looked up): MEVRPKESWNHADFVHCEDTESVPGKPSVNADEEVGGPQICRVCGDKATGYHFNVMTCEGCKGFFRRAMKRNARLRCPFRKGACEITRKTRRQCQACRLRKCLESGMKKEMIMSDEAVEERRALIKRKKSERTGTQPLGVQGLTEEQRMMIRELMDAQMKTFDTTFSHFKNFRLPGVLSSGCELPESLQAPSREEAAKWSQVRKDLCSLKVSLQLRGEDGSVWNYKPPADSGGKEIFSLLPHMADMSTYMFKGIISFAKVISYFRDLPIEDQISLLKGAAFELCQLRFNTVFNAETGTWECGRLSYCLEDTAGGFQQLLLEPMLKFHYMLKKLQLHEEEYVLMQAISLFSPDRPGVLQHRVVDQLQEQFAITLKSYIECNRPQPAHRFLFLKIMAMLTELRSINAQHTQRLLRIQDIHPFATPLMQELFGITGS
# rat Androgen Receptor (AR), Ar (gene 24208), sequence (P15207 whole entry, looked up): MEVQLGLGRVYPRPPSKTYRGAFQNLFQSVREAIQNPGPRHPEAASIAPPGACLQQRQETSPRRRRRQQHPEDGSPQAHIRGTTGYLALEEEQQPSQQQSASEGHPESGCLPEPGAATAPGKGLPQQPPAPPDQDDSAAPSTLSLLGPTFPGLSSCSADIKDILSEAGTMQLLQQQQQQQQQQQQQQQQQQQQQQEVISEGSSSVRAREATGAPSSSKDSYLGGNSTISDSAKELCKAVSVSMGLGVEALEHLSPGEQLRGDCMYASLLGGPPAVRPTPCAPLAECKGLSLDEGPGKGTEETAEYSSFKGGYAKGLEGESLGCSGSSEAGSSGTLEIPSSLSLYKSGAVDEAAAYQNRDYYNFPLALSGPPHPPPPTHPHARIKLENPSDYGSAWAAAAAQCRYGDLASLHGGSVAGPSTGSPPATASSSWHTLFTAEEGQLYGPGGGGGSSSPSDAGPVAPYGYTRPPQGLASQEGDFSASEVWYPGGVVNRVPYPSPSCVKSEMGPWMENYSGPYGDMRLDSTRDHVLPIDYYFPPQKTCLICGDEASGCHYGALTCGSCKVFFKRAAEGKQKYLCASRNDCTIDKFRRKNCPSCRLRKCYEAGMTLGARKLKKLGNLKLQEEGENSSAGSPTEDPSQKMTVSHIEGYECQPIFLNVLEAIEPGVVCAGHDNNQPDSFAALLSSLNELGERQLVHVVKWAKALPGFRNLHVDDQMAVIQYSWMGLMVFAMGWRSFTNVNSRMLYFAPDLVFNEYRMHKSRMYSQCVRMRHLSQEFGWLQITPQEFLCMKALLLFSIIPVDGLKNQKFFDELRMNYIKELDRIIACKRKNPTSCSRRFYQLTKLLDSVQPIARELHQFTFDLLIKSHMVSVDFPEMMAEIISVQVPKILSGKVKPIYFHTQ
structure (smiles),measurement,setting,value
CCCC1COC(Cn2cncn2)(c2ccc(Cl)cc2Cl)O1 (stereo not given),AC50,[1],10.5 µM (active)
same,outcome,[2],inactive
same,outcome,[3],inactive
same,AC50,[4],25 µM (active)
COc1nc(C)nc(NC(=O)NS(=O)(=O)c2ccccc2CCC(F)(F)F)n1,AC50,[5],0.0855 µM (active)
same,outcome,[5],inactive
same,outcome,[6],inactive
same,outcome,[7],inactive
Oc1ccccc1-c1ccccc1,AC50,[2],15.7 µM (active)
same,outcome,[8],inactive
COc1nc(NC(C)C)nc(NC(C)C)n1,outcome,[6],inactive
same,outcome,[7],inactive
CC1COC(Cn2cncn2)(c2ccc(Oc3ccc(Cl)cc3)cc2Cl)O1 (stereo not given),AC50,[1],1.89 µM (active)
same,AC50,[4],1.27 µM (active)
same,AC50,[9],12.3 µM (active)
same,AC50,[10],2.93 µM (active)
CO/C=C(/C(=O)OC)c1ccccc1Oc1cc(Oc2ccccc2C#N)ncn1,outcome,[1],inactive
same,outcome,[2],inactive
same,outcome,[3],inactive
same,outcome,[5],inactive
same,outcome,[10],inactive
C=CC1(C)OC(=O)N(c2cc(Cl)cc(Cl)c2)C1=O (stereo not given),AC50,[1],6.97 µM (active)
same,outcome,[1],inactive
Cc1cc(Cl)ccc1OCC(=O)O,outcome,[6],inactive
same,outcome,[7],inactive
CCCCNC(=O)n1c(NC(=O)OC)nc2ccccc21,outcome,[8],inactive
COC(=O)N(OC)c1ccccc1COc1ccn(-c2ccc(Cl)cc2)n1,AC50,[1],2.01 µM (active)
COC(=O)c1ccccc1C(=O)OC,outcome,[1],inactive
Fc1ccc(Oc2ccnc3cc(Cl)cc(Cl)c23)cc1,AC50,[9],13.8 µM (active)
same,AC50,[10],9.77 µM (active)
N#Cc1nn(-c2c(Cl)cc(C(F)(F)F)cc2Cl)c(N)c1S(=O)C(F)(F)F (stereo not given),outcome,[4],inactive
Cc1ccc(-c2c(Cl)nc(C#N)n2S(=O)(=O)N(C)C)cc1,outcome,[1],inactive
CCc1nn(C)c(C(=O)NCc2ccc(C(C)(C)C)cc2)c1Cl,AC50,[4],16.2 µM (active)
same,AC50,[10],6.22 µM (active)
OC(c1ccc(Cl)cc1)(c1cncnc1)c1ccccc1Cl (stereo not given),AC50,[1],8.34 µM (active)
same,outcome,[4],inactive
same,AC50,[10],0.944 µM (active)
C=CCC1=C(C)C(OC(=O)C2C(C=C(C)C)C2(C)C)CC1=O (stereo not given),outcome,[1],inactive
same,AC50,[9],26.2 µM (active)
same,outcome,[9],inactive
same,AC50,[10],7.76 µM (active) and 487 nM (active) and 23.7 µM (active)
same,outcome,[10],inactive
CC1=C(C(=O)Nc2ccccc2)SCCO1,AC50,[9],13.9 µM (active)
same,AC50,[8],8.37 µM (active)
same,AC50,[10],9.69 µM (active)
CCCCC(CC)COC(=O)c1ccccc1C(=O)OCC(CC)CCCC (stereo not given),AC50,[1],8.8 µM (active)
CON(C)C(=O)Nc1ccc(Cl)c(Cl)c1,AC50,[1],8.61 µM (active)
same,outcome,[2],inactive
same,AC50,[4],12 µM (active)
same,AC50,[10],13.4 µM (active)
